Experimental findings from PubChem BioAssay (NCI) are described below.

About 83,000 compounds went through this panel and 20% of them were active in at least one assay; those are over-represented in the sample as a whole.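 Note: values are percent growth. 100 is the growth of untreated cells, values between 100 and 0 indicate rising inhibition; between -100 and 0 indicates cell death.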 Values without a mark were called inactive. The source made the active and inactive calls. The calls were made as follows: active = growth percent below 10; inactive = the rest.

The subject of the experiment is HL-60(TB) leukemia. The experiment can be described thus: NCI-60 one-dose screen, 48 h (100 = growth as untreated, 0 = no growth, -100 = all killed). The note with it: 10 µM unless noted.
As to `CC/C(=C(/c1ccc(Cl)cc1)c1ccc(OCCN2CCCCCC2)cc1)c1ccccc1`, the growth was 49.9%.

On to `O=C(c1c[nH]c2ccccc12)c1n[nH]c(=S)n1-c1cccc(Br)c1`, for which the growth was 88.8%.

`CCC/C(=N/NC(N)=O)c1ccco1`: the growth is 76.8%.

Turning to `O=C1c2ccccc2C(=Cc2ccccc2)c2ccccc21`, the growth was -1.29% (active).

In the case of `C#CCn1c2c(c3ccccc31)C[C@]1(C)[C@H]3CC[C@@H]4[C@@H]5C(=CCC[C@H]5C(=C)C)CC[C@@]4(C)[C@]3(C)CC[C@H]1C2(C)C`, the growth was 101%.

On to `CCCCCCNC(=O)Oc1ccc(/C(=C(/C)Cc2ccc(OC)cc2)c2ccc(OCCN3CCCCC3)cc2)cc1`, for which the growth was 57.9%.

Regarding `COC(=O)CCC/C=C\C[C@H]1C=CC(=O)/C1=C/C[C@@H](O)CCc1cccc(C(F)(F)F)c1`, the growth was -18.2% (active).

For the compound `COc1ccc(Cl)cc1Nc1nc(C(F)(F)F)ccc1C(=O)N/N=C/c1cccnc1`, the growth was 21.8%.

Consider `COc1ccc(/C=N/NC(=O)c2ccc(-n3cc(-c4ccccc4)nn3)cc2)cc1OC`, for which the growth is 94.2%.

For the compound `Oc1ccccc1C=NCC1CCC(CN=Cc2ccccc2O)CC1` (stereo not given), the growth is 123%.

`CC1=NN2C(=NC3=C(CCC/C3=C\c3ccc(Cl)cc3)C2c2ccc(Cl)cc2)S1` (stereo not given): the growth is 63.2%.

On to `Cc1ccc(-c2cn3cc([N+](=O)[O-])ccc3n2)cc1`, for which the growth was 47.7%.

`COc1cc(C2C3=C(COC3=O)N(CCO)c3cc4c(cc32)OCCO4)cc(OC)c1OC` (stereo not given): the growth was -21.8% (active).

Turning to `COc1cc(C)cc2oc3oc(=O)c(-c4csc(-c5cc6ccccc6oc5=O)n4)cc3c(=O)c12`, the growth was 115%.

`Cc1ccc2oc3nc(C)c(C(=O)NCc4ccccc4)cc3c(=O)c2c1`: the growth was 73.4%.

As to `O=C(CCN1CCCC1)Nc1ccc2c(NCCc3ccccc3)c3ccccc3nc2c1`, the growth was -58% (active).

Regarding `O=C(NCc1ccc(F)cc1)C1CN(c2ccc(Cl)cc2)N(c2ccc(Cl)cc2)C1=O` (stereo not given), the growth was 43.6%.

For the compound `COc1cc(/C=N/NC(=O)c2ccccc2Nc2ccnc(C(F)(F)F)c2)ccc1O`, the growth was 14%.

For `CCCNc1nc2ccccc2c2c1S(=O)(=O)c1ccc(Cl)cc1C2=O`, the growth is -14.1% (active).

As for `CN1CCCc2cc(/C=C3\SC(=S)N(C(Cc4ccc(O)cc4)C(=O)O)C3=O)ccc21` (stereo not given), the growth was 99.9%.

As for `CCOc1cccc(C2CC(=O)Nc3cc4c(cc32)OCO4)c1` (stereo not given), the growth was 90.7%.

Consider `COc1c(C2CC(=O)Nc3c2cnn3Cc2ccco2)cc2c(c1OC)OCO2` (stereo not given), for which the growth was -25.8% (active).

In the case of `C=CN(C(=O)N1CCN(c2cc3c(cc2F)c(=O)c(C(=O)O)cn3C2CC2)CC1)c1nc(-c2ccccc2)cs1`, the growth was 58.1%.

With `CCCCCC(C)(O)C(C(=O)O)c1ccccc1` (stereo not given), the growth is 110%.

`COc1cc(/C=C\c2cc(OC)c(OC)c(OC)c2)cc(N/C=C\C(=O)c2c[nH]c3ccccc23)c1OC`: the growth was -30% (active).

Consider `COc1cc(C2NN=C3c4ccccc4CCC32)cc(OC)c1OC` (stereo not given), for which the growth is 74.1%.

With `O=C(CCCSc1nc(-c2ccccc2)cc(-c2ccccc2)n1)NO`, the growth is -26.2% (active).

`Cc1ccc(O)c(NC(=O)c2cccc(Nc3ccnc(C(F)(F)F)c3)c2)c1`: the growth is -11.8% (active).

In the case of `CN1CCCN(CCNc2nccc(-c3c(-c4cccc(O)c4)nc4sccn34)n2)S1(=O)=O`, the growth was 69.2%.

Consider `O=C(O)CSCc1nnc2n(Cc3ccccc3)c(=O)c3c4c(sc3n12)CCCC4`, for which the growth is 94.9%.

`NC(=O)NNC(=O)c1ccccc1`: the growth is 103%.

As for `CCCCCCCCCCCCCCn1c2ccccc2c2c3c(c4c5cc(OC)ccc5oc4c21)C(=O)NC3=O`, the growth is 115%.

`[2H]C([2H])([2H])Oc1ccc(/C=C/C(=O)/C=C(O)/C=C/c2ccc(OC([2H])([2H])[2H])c(OC([2H])([2H])[2H])c2)cc1OC([2H])([2H])[2H]`: the growth is 54.5%.

Regarding `O=C1CC(c2ccccc2)Cc2nc3ccc(Br)cc3cc21` (stereo not given), the growth is -28.4% (active).

Regarding `Clc1ccc2c(c1)C(c1c[nH]c3ccccc13)(c1c[nH]c3ccccc13)CCO2`, the growth was 82%.

`COc1cc(NC(=O)c2cc(O)c(CC=C(C)C)c(O)c2)cc2c1O[C@]1(C)CC[C@@H](O)C(C)(C)[C@H]1C2`: the growth was 9.12% (active).

Take `N=c1sc(Cc2ccc(Cl)cc2)cn1CC(=O)c1ccc(F)cc1`: the growth was 94.8%.

With `Oc1[nH]c2ccc(Cl)cc2c1/C=c1/ccc2c(c1)N=C(c1ccc(F)cc1)N=2`, the growth is 51.5%.

Consider `COc1ccccc1NC(=O)C1CC(c2ccc(F)cc2)=NO1` (stereo not given), for which the growth is 103%.

Turning to `CN(C)c1ccc(/C=C\N=Nc2ccc(Br)cc2)cc1`, the growth was 16.6%.
